Only some compounds are listed: those with a hit (about 1.7% of all), similar ones and a draw of the others.
LYPLA1 inh – blocks human lysophospholipase 1, a PME1 counter-screen; AID 2174; O75608; 0.16% of 320,000 active; inhibition, % at 5.9 µM; recombinant LYPLA1, FP-Rh probe fluorescence polarization;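 active means inhibition above the mean of all tested compounds plus 3 SD, set per campaign, cut at about 14% in these data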;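 further: inhibitors block serine hydrolase probe labeling of LYPLA1 so polarization falls; 0% = enzyme with DMSO and 100% = wells lacking LYPLA1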
LYPLA2 counter – LYPLA2 (human) inhibition in PME1 counter-screen | O95372 | recombinant LYPLA2, FP-Rh probe fluorescence polarization | inhibition, % at 5.9 µM | 0.38% of 320,000 active | AID 2177;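 active means inhibition above the screen-wide mean plus 3 SD, limit set per campaign, cut at about 26% in these data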;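 further: 0% = LYPLA2 with DMSO and 100% = wells lacking LYPLA2 enzyme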
p97 inhibitor – inhibitors of human p97 ATPase; 0.42% of 220,000 active; recombinant p97 ATPase, Kinase-Glo ATP luminescence, 3 h; inhibition, % at 8 µM; P55072; in the data active means inhibition above about 15%;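 further: 0% = DMSO vehicle and 100% = wells lacking enzyme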
Hck-Nef inh – inhibitors of human Hck kinase activated by Nef | P08631 | Recombinant Hck-YEEI plus Nef, Z-Lyte FRET kinase assay | inhibition, % at 20 µM | 0.68% of 220,000 active | AID 463187;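 active means Hck-Nef kinase inhibition above about 50%, limit read from the data; inactive means inhibition below that limit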;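 further: 0% = DMSO with Hck plus Nef and 100% = Hck alone without Nef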
PREPL inhibitor – human PREPL enzyme inhibition | inhibition, % at 5.96 µM | 0.68% of 320,000 active | Q4J6C6 | recombinant PREPL, fluorescence polarization activity-based probe; in the data active means inhibition above about 43%;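 further: 0% = enzyme with DMSO and 100% = wells lacking enzyme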
Rin1-Abl PPI inh – inhibitors of human Rin1-Abl protein interaction; 0.4% of 360,000 active; P00519+Q13671; TR-FRET Rin1/Abl binding, biochemical; inhibition, % at 7.35 µM; in the data active means inhibition above about 5%, passing the limit was not always enough
Target sequence (P00519 whole entry, looked up): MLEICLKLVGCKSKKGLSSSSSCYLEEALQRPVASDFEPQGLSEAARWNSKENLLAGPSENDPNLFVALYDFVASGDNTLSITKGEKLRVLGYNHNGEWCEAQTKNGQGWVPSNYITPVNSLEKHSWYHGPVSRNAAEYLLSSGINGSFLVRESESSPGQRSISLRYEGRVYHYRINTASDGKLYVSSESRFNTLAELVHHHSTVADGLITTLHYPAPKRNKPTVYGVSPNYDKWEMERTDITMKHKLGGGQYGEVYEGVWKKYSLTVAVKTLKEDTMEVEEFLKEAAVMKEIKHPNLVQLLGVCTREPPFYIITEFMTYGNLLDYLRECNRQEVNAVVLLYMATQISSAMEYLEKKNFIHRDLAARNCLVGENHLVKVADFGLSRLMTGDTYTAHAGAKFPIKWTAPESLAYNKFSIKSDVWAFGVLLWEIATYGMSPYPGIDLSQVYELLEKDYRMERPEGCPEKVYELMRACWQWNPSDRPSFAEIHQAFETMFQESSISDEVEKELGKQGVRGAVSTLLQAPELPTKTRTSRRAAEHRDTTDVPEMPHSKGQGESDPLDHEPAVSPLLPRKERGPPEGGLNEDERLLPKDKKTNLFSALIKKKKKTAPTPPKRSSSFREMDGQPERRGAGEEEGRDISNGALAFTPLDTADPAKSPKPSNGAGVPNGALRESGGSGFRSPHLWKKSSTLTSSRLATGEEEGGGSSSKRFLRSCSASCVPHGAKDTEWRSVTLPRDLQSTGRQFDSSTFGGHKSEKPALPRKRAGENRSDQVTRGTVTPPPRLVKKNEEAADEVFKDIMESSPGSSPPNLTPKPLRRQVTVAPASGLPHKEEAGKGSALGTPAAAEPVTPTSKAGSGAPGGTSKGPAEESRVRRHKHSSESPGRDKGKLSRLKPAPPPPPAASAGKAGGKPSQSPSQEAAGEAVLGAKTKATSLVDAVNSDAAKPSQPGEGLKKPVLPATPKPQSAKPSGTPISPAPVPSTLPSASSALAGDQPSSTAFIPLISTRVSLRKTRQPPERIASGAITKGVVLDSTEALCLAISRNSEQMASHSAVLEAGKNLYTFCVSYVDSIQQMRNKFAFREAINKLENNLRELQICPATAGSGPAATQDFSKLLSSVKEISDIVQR
Target sequence (Q13671 whole entry, looked up): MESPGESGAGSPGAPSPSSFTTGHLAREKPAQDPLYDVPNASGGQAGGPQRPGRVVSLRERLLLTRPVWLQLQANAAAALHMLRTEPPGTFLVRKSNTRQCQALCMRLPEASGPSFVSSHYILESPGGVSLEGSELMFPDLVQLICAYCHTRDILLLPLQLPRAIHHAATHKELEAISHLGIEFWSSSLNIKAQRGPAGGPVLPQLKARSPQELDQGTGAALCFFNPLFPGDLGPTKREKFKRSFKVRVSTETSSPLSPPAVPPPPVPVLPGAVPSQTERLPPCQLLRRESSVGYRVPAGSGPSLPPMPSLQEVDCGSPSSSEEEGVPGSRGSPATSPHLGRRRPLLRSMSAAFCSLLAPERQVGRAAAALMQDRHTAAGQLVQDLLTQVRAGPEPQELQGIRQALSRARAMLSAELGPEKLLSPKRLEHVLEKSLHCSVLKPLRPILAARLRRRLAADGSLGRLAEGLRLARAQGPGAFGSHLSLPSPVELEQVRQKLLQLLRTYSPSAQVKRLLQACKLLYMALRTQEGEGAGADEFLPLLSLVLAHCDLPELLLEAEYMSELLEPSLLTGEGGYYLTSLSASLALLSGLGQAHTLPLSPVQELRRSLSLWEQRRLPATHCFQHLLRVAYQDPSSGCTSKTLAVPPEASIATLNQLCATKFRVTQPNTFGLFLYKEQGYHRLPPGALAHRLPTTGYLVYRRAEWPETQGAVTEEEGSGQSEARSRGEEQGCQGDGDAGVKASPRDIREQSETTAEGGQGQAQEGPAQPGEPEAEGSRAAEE
* hit, by the source's call.

Screening O=S(=O)(O)c1cccc2c(N=Nc3ccc(O)c4ncccc34)cccc12 returned LYPLA1 inh 8, LYPLA2 counter 2, PREPL inhibitor 27 and Rin1-Abl PPI inh 15*.
Screening C(=C\c1nccc2c1[nH]c1ccccc12)/c1ccccc1 returned LYPLA1 inh -9, LYPLA2 counter -17, p97 inhibitor 11, Hck-Nef inh 164*, PREPL inhibitor 24 and Rin1-Abl PPI inh -1.
`COC(=O)Cc1c(C)c2ccc(O)c(CN3CCCC(C)C3)c2oc1=O` (stereo not given) gave LYPLA1 inh -1, LYPLA2 counter 2, p97 inhibitor -1, Hck-Nef inh 75*, PREPL inhibitor 8 and Rin1-Abl PPI inh 1.
Screening Cc1cccc(C(=O)OCC(=O)N2CCCCCC2)c1 returned LYPLA1 inh -4, LYPLA2 counter -6, PREPL inhibitor 6 and Rin1-Abl PPI inh -4.
For CCOC(=O)N1CCN(C(=O)COC(=O)c2ccc([N+](=O)[O-])cc2Cl)CC1 the results were Rin1-Abl PPI inh -2.
Screening CCOC(=O)C(C(=O)Cc1ccccc1)c1ccccc1 (stereo not given) returned Rin1-Abl PPI inh 1.
CCCN1CCN(CCCNC(=O)CN2C(=O)c3cccnc3Oc3ccc(C)cc32)CC1 was read as LYPLA1 inh 3, LYPLA2 counter 6, PREPL inhibitor -10 and Rin1-Abl PPI inh 1.
Screening COc1ccc(-n2nnnc2C(c2cc3ccccc3o2)N2CCN(C/C=C/c3ccccc3)CC2)cc1 (stereo not given) returned Rin1-Abl PPI inh -2.
For Cc1ccc(C(=O)CN2C(=O)NC3(CCCCCC3)C2=O)c(C)c1 the results were LYPLA1 inh 1, LYPLA2 counter 0, PREPL inhibitor 1 and Rin1-Abl PPI inh -3.
Screening CN(c1nc2ccccc2[nH]c1=O)C1CCCCC1 returned LYPLA1 inh -1, LYPLA2 counter 5, PREPL inhibitor -7 and Rin1-Abl PPI inh 2.
Screening C[C@@H]1CCCCO[C@H](CN(C)S(=O)(=O)c2cn(C)cn2)[C@@H](C)CN([C@H](C)CO)C(=O)c2cc(NC(=O)c3ccncc3)ccc2O1 returned Rin1-Abl PPI inh -3.
`O=C(C1CCN(c2ccc(N3CCOCC3)nn2)CC1)N1CCN(c2ccc(F)cc2)CC1` gave LYPLA1 inh 3, LYPLA2 counter 5, p97 inhibitor -8, Hck-Nef inh 0, PREPL inhibitor 65* and Rin1-Abl PPI inh -2.
`COC(=O)c1cccc(NC(=O)c2ccccc2)c1` gave LYPLA1 inh 0, LYPLA2 counter 3, p97 inhibitor -4, Hck-Nef inh 3, PREPL inhibitor 4 and Rin1-Abl PPI inh -2.
For CCOc1ccc(Br)cc1S(=O)(=O)N1CCCN(C)CC1 the results were LYPLA1 inh -2, LYPLA2 counter 1, PREPL inhibitor 25 and Rin1-Abl PPI inh -4.
Cc1[nH]c2ccc(C(=O)N3CCN(c4ccc(F)cc4)CC3)cc2c1C was read as LYPLA1 inh 2, LYPLA2 counter 3, PREPL inhibitor 21 and Rin1-Abl PPI inh 4.
For Cc1c(Cl)c(=O)oc2cc(OC(C)C)ccc12 the results were LYPLA1 inh 2, LYPLA2 counter 0, p97 inhibitor 1, Hck-Nef inh 4, PREPL inhibitor 2 and Rin1-Abl PPI inh -4.
`Cc1cc(=O)oc2cc3c(cc12)OCCN3` gave LYPLA1 inh -2, LYPLA2 counter -4, p97 inhibitor 0, Hck-Nef inh 107*, PREPL inhibitor -6 and Rin1-Abl PPI inh -10.
`CN1CCN(Cc2cc(COCc3ccccc3)c3cccnc3c2O)CC1` gave LYPLA1 inh 3, LYPLA2 counter 6, p97 inhibitor 4, Hck-Nef inh 8, PREPL inhibitor 47* and Rin1-Abl PPI inh 0.
`CCN(CC)c1ccc2cc(C(N)=O)c(=O)oc2c1` gave LYPLA1 inh 2, LYPLA2 counter -2, p97 inhibitor 0, Hck-Nef inh 123*, PREPL inhibitor 4 and Rin1-Abl PPI inh -7.
For CC(C)(C)OC(=O)NCCC(=O)Oc1ccc2ccc(=O)oc2c1 the results were LYPLA1 inh -2, LYPLA2 counter 2, p97 inhibitor 2, Hck-Nef inh 73*, PREPL inhibitor 11 and Rin1-Abl PPI inh -2.
Screening CCNc1nc2nc3ccc(C)cn3c(=O)c2cc1C(=O)NCC1CCCO1 (stereo not given) returned LYPLA1 inh -3, LYPLA2 counter -2, p97 inhibitor 5, Hck-Nef inh active, PREPL inhibitor 2 and Rin1-Abl PPI inh -3.
`CCN1C=C(C(=O)OC)C(c2cccc(OC)c2OC)C(C(=O)OC)=C1` gave LYPLA1 inh -3, LYPLA2 counter -4, p97 inhibitor 1, Hck-Nef inh 85*, PREPL inhibitor -1 and Rin1-Abl PPI inh -1.
`O=c1c2ccccc2[nH]c2ccccc12` gave LYPLA1 inh 1, LYPLA2 counter 5, p97 inhibitor 7, Hck-Nef inh 144*, PREPL inhibitor 1 and Rin1-Abl PPI inh -1.
`Cn1c(SCc2ccccc2)nnc1-c1c[nH]c2ccccc12` gave LYPLA1 inh -3, LYPLA2 counter 1, p97 inhibitor 0, Hck-Nef inh 0, PREPL inhibitor -20 and Rin1-Abl PPI inh 0.
Screening CC(=O)c1ccc(-c2ccc(C(=O)NCC3CCCO3)o2)cc1 (stereo not given) returned LYPLA1 inh -5, LYPLA2 counter -7, PREPL inhibitor 1 and Rin1-Abl PPI inh -5.
For CN1CCN2c3ccccc3CC(C#N)(C#N)C2C1 (stereo not given) the results were Rin1-Abl PPI inh 2.
c1ccc2c(Nc3nc(N4CCOCC4)c4ccccc4n3)cccc2c1 was read as LYPLA1 inh -5, LYPLA2 counter -4, p97 inhibitor -1, Hck-Nef inh -4, PREPL inhibitor 53* and Rin1-Abl PPI inh -4.
For CCOC(=O)c1c(Nc2ccc(Cl)cc2)sc(/C=C2\C=Nc3ccccc32)c1O the results were LYPLA1 inh -2, LYPLA2 counter -2, p97 inhibitor 1, Hck-Nef inh -2, PREPL inhibitor 15 and Rin1-Abl PPI inh 0.
`Cc1cc(=O)oc2cc(NS(=O)(=O)c3ccc(F)cc3)ccc12` gave LYPLA1 inh -5, LYPLA2 counter -5, p97 inhibitor 2, Hck-Nef inh 106*, PREPL inhibitor 2 and Rin1-Abl PPI inh -2.
Screening CC(=O)N1CC=C2C(C#N)=C(N)C(C#N)(C#N)[C@H](c3ccoc3)[C@H]2C1 returned LYPLA1 inh 3, LYPLA2 counter 7, p97 inhibitor 2, Hck-Nef inh 18, PREPL inhibitor 7 and Rin1-Abl PPI inh 0.
For CCOC1=C2[C@@H](CN(S(=O)(=O)c3ccc(C)cc3)[C@H]2c2ccccc2F)[C@H]2C(=O)N(CC)C(=O)[C@H]2C1 the results were Rin1-Abl PPI inh 2.
Screening COc1ccc(-c2n[nH]c3c2CN(C(=O)c2ccccc2)CC3)cc1 returned LYPLA1 inh 2, LYPLA2 counter 2, PREPL inhibitor -1 and Rin1-Abl PPI inh -4.
`O=c1oc2c(O)c(O)cc3c(=O)oc4c(O)c(O)cc1c4c23` gave LYPLA1 inh -11, LYPLA2 counter -1, p97 inhibitor 12, Hck-Nef inh 4, PREPL inhibitor 54* and Rin1-Abl PPI inh 61*.
Screening COc1cc(/C=C2/C(=O)N(c3ccc(Br)cc3)N=C2C)cc(OC)c1OC returned Rin1-Abl PPI inh 15*.
